From PubChem
An excerpt weighted towards active compounds, which were near 9.1% of everything screened.
M1 agonist: agonists of M1 muscarinic receptor; CHO-M1 cells, Fluo-4 calcium fluorescence, agonist mode; stronger effect = higher value; B-score at 10 µM; hit rate 3% among 64,000; AID 626;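 active means fluorescence rise, raw or as B-score row- and column-corrected plate score, outside the 99.7% band of its plate's samples, either direction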
Htt clearance: compounds clearing mutant huntingtin protein. hit rate 0.42% among 47,000. inhibition, % at 1.5 µM. HeLa Exon1htt(103Q)mCFP, aggregate imaging; zero = plate's median compound well. AID 853;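 active means inhibition of aggregate fluorescence above about 70%, also judged a hit by eye on the cell image, limit read from the data, passing the limit was not always enough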;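 further: cells exposed to compound for three days before fixation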
D1 allo mod: allosterically modulates the human D1 dopamine receptor; hit rate 5.9% among 58,000; AID 641; B-score at 10 µM; HEK293 D1, CRE-luciferase, dopamine EC30 potentiation; actives deviate in either direction;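 active means luminescence count or its row- and column-corrected plate score outside the 99.7% band of the plate's sample wells, on either side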
Target sequence (P21728 whole entry, looked up): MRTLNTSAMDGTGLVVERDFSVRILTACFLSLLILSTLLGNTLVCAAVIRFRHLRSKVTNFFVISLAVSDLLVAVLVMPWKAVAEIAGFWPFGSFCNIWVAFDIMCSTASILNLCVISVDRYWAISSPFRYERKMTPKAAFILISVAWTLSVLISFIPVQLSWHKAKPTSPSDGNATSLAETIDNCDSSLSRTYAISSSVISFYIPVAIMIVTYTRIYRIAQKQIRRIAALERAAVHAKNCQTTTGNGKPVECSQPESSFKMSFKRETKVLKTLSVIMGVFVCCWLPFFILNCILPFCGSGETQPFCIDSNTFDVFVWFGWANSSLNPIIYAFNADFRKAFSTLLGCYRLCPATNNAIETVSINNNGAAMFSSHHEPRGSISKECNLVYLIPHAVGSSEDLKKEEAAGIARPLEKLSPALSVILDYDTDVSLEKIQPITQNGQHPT
M1 antagonist: blocks the rat M1 muscarinic receptor response to acetylcholine; hit rate 3.4% among 64,000; B-score at 10 µM; AID 628; CHO-M1 cells, Fluo-4 calcium, ACh EC80 antagonist mode; stronger effect = lower value;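 active means calcium fluorescence response, raw or row-and-column corrected B-score, differing from the plate sample mean either way at a set confidence level, mostly lower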
M1 antag conf: M1 muscarinic receptor (rat) antagonism, confirmed | shares compounds with M1 antagonist | CHO-M1 cells, Fluo-4 calcium, ACh EC80 antagonism; stronger effect = lower value | calcium response (max-min fluorescence) at 10 µM | hit rate 43% among 1,700;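 active means calcium response below the same-plate mean of wells given acetylcholine alone at its 80%-effect dose, minus 3 SD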;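 further: raw fluorescence intensity difference in arbitrary instrument units and not normalized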
mGluR4 antag: selectivity test for M1 antagonists: human mGluR4 receptor. CHO-mGluR4 calcium flux, Fluo-4 fluorescence, glutamate EC80; stronger effect = lower value. hit rate 0.9% among 1,700. shares compounds with M1 antagonist. fluorescence response (max-min) at 10 µM;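 active means fluorescence response below the plate's average for near-maximal glutamate wells, less 3 SD of those wells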;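 further: raw unnormalized fluorescence span taken in the window right after glutamate addition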
Active calls of the source: *; nt = not tested or not shown.

SMILES	M1 agonist	Htt clearance	D1 allo mod	M1 antagonist	M1 antag conf	mGluR4 antag
CC1CCN(CCCNC(=O)c2coc3nc4ccccc4nc23)CC1	-0.27	nt	0.034	-4.8*	390*	250
Cc1cccc(-n2c(N)cc(=O)nc2SCC(=O)NC2CCCCC2)c1	0.66	-34	-0.037	-0.031	nt	nt
Cc1cc(=O)n2nc(N3CCCC(C(=O)N4CCc5ccccc54)C3)sc2n1 (configuration not stated)	1.2	nt	0.43	-12*	33*	224
Cc1ccc(C)c(NC(=O)Cn2nc(C)c3ccccc3c2=O)c1	-1	nt	0.06	0.0072	nt	nt
Cc1onc(-c2ccccc2Cl)c1C(=O)Nc1sc2c(c1C(N)=O)CCC(C)C2 (configuration not stated)	nt	23	nt	nt	nt	nt
O=C(Nc1cccc(Cl)c1)N(CCN1CCOCC1)Cc1ccccc1F	nt	-33	nt	nt	nt	nt
COc1ccc(N2CCN(CCNC(=O)c3c(C)cc(=O)oc3C)CC2)cc1	-0.59	-4	0.15	-4.6*	354*	227
CCOc1cccc(OCCCCN2CCCCC2)c1	0.36	nt	-1.8	-3.1*	329*	214
O=C(NC1CCCCC1)c1sc(=S)n2c1[nH]c(=O)c1ccccc12	2.6	21	-2.1	-1.8*	529	243
COc1ccc(C2CC(C(F)(F)F)n3ncc(C(=O)O)c3N2)cc1OC (configuration not stated)	-0.15	10	0.29	-3.1*	627	246
COc1c(C)cccc1C(=O)Nc1cc(-c2nn3c(C)nnc3s2)ccc1C	1.5	-46	-0.25	-1.2	nt	nt
CC1=CC(=C2C(=O)c3ccccc3C2=O)C=C(C)N1Cc1ccco1	-0.5	49	-1.3	-0.78	nt	nt
O=C1CC(c2ccco2)CC(O)=C1C=NCC1CCNCC1 (configuration not stated)	-0.012	nt	1.3	-3.8*	462*	226
COC(=O)c1cc(Br)ccc1-c1ccc(/C=N/n2nnnc2N)o1	1.8	nt	1.5	-5*	450	206
COc1ccccc1S(=O)(=O)Cc1ccc(C(=O)NC(C)c2ccc3c(c2)OCCO3)o1 (configuration not stated)	2	nt	-1	-0.065	nt	nt
CCc1nnc(NCC(=O)N2CCc3ccccc32)s1	0.59	nt	nt	-4.8*	605	254
C=CCNc1oc(/C=C/c2ccccc2)nc1C#N	nt	-20	nt	nt	nt	nt
O=C(Nc1ccc(C(=O)Oc2ccccc2)c(O)c1)c1ccco1	nt	18	-0.96	nt	nt	nt
CCc1nc(N)c(C#N)c(-c2ccco2)c1C	0.027	nt	nt	1	nt	nt
COc1ccc2nc(NC(=O)CN(c3ccc(C)cc3)S(=O)(=O)c3c(C)nn(C)c3C)sc2c1	-0.34	-32	nt	0.31	nt	nt
COc1ccc(C(=O)NCc2ccccn2)cc1	nt	21	nt	nt	nt	nt
CCN(CC)S(=O)(=O)c1ccc(NS(=O)(=O)c2cccc(C)c2)cc1	-0.13	nt	0.52	-2.6*	581	251
Cn1c(=O)n(CCOc2ccc(Cl)cc2Cl)c2ccccc21	nt	-38	nt	nt	nt	nt
COc1ccc(NC2=NCC(=O)N2c2ccccc2)c(OC)c1	-0.16	nt	-0.042	0.94	nt	nt
COc1ccccc1S(=O)(=O)Cc1ccc(C(=O)N2CCCC2)o1	-0.99	55	0.23	0.21	nt	nt
SMILES	M1 agonist	Htt clearance	D1 allo mod	M1 antagonist	M1 antag conf	mGluR4 antag
O=c1cc(CSc2nnnn2-c2ccccc2)nc2nc[nH]n12	-0.062	nt	-0.58	-2.1*	626	258
O=C(CC(c1ccccc1)c1cc(Cl)ccc1O)N1CCOCC1 (configuration not stated)	0.17	-11	-1.2	-2.6*	477	214
O=C(NCc1ccc2c(c1)OCO2)c1ccc(C2SCC(=O)N2Cc2ccco2)cc1 (configuration not stated)	-0.81	32	-0.63	-1.8	nt	nt
N#CC1=C(N)Oc2n[nH]c(-c3ccccc3)c2C1c1cccnc1 (configuration not stated)	0.37	18	1.8	0.68	nt	nt
Cc1ccc2c(c1)c(C)c(C)n2CC(O)CN1CCCCC1C (configuration not stated)	-0.11	nt	-0.72	-1	nt	nt
CN(C)S(=O)(=O)c1cccc(-c2cn3ccccc3n2)c1	-0.095	-8	-0.14	-1.6	nt	nt
CCCN1C2CCCC1CC(NC(=O)c1ccccc1F)C2 (configuration not stated)	-1.2	66	-2.1	-3.7*	567	236
O=C(NN=C1CCCC1)C(=O)Nc1cccc(C(F)(F)F)c1	nt	-50	nt	nt	nt	nt
O=C(CN1CCN(Cc2ccccc2)CC1)N1CCCc2c1c(=O)oc1ccc(O)cc21	-0.0002	37	-0.11	-6.1*	334*	222
CCN(CC)Cc1cc2ccccc2c2c1COC2	-0.16	nt	-0.16	-2.3*	473*	207
COC(=O)c1ccccc1NC(=O)c1cc(-c2cccs2)on1	-1.3	-25	-0.012	-2.6*	653	198
COc1cc(NS(C)(=O)=O)c(OC)cc1NC(=O)c1ccccc1	0.31	-37	-0.34	0.062	nt	nt
Cc1c(N(C)C)nc2ccccc2c1N	0.025	0	-0.84	-2.3*	610	231
Cc1ccc(Nc2nc(N)nc(CN3CCN(Cc4ccc5c(c4)OCO5)CC3)n2)cc1	0.85	nt	-1.7	-3.5*	524	211
CCC(Sc1ncnc2c1nnn2-c1ccc(F)cc1)C(=O)OC (configuration not stated)	-0.13	nt	3	-2.8*	640	243
CCOC(=O)N1CCN(S(=O)(=O)c2cc(OCC(N)=O)c(C)cc2Cl)CC1	0	nt	-0.2	0	nt	nt
O=Cc1cn(CC(=O)N2CCOCC2)c2ccccc12	nt	29	nt	nt	nt	nt
COC(=O)c1ccc(NC(=O)CSc2nccn2CCc2ccccc2)cc1	nt	-68	nt	nt	nt	nt
O=C(C1CCCO1)N1CCN(c2c3c(nc4cc(-c5ccc(F)cc5)nn24)CCC3)CC1 (configuration not stated)	1.2	nt	-0.3	-3.6*	661	243
CCOC(=O)Cc1csc(NC(=O)CSc2nc(N)c3c(C)c(C)sc3n2)n1	nt	39	nt	nt	nt	nt
COc1cccc(CC(=O)NCC2COc3ccccc3O2)c1OC (configuration not stated)	0.34	15	0.29	-12*	701	230
C=CCn1c(NCc2ccc(N(C)C)cc2)nc2ccccc21	-0.97	nt	-0.57	-2.3*	584	220
Cc1cc(C)c2c(CN3CCN(C/C=C/c4ccccc4)CC3)cc(=O)oc2c1	-0.86	53	-0.38	-3.6*	259*	223
c1ccc2c(c1)oc1c(NCCN3CCOCC3)ncnc12	-0.8	16	0.21	-1.1	nt	nt
COc1cccc(NC(=O)N2CCN(Cc3nc4ccccc4c(=O)[nH]3)CC2)c1	0.55	nt	0.19	0.059	nt	nt
CC1=CC(=C2C(=O)c3ccccc3C2=O)C=C(C)O1	0.093	-12	nt	-1.1*	546	204
O=C1CC(c2ccco2)CC(O)=C1C=NCCN1CCNCC1 (configuration not stated)	-0.93	15	0.14	-0.7	nt	nt
